Common to all, as to test: NCI-60 one-dose screen, 48 h (100 = growth as untreated, 0 = no growth, -100 = all killed)
The subject of experiment [1] is NCI-H23 lung. The settings on record: 10 µM unless noted.
Experiment [2] deals with NCI-H226 lung. The settings on record: 10 µM unless noted.
Experiment [3] deals with NCI-H322M lung. The following applies: 10 µM unless noted.
The test system of experiment [4] is NCI-H460 lung. The following applies: 10 µM unless noted.
The test system of experiment [5] is NCI-H522 lung. The settings on record: 10 µM.
Experiment [6] concerns A549/ATCC NSCLC. The following applies: 10 µM unless noted.
Experiment [7] concerns 786-0 renal. The following applies: 10 µM unless noted.
Experiment [8] has as its system COLO 205 colon. The settings on record: 10 µM unless noted.
In experiment [9] the test system is DU-145 prostate. The settings on record: 10 µM unless noted.
Experiment [10] deals with K-562 leukemia. The following applies: 10 µM unless noted.
In experiment [11] the test system is MALME-3M melanoma. The following applies: 10 µM unless noted.
Experiment [12] deals with MDA-MB-231 breast. The settings on record: 10 µM unless noted.
For experiment [13], the system named is RXF 393 renal. The following applies: 10 µM unless noted.
The subject of experiment [14] is SF-268 CNS. The settings on record: 10 µM unless noted.
Experiment [15] relates to SF-295 CNS. The settings on record: 10 µM unless noted.
The subject of experiment [16] is SF-539 CNS. The settings on record: 10 µM unless noted.
Experiment [17] concerns UACC-257 melanoma. The following applies: 10 µM unless noted.
For experiment [18], the system named is M14 melanoma. The following applies: 10 µM unless noted.
Experiment [19] concerns HOP-92 NSCLC. The settings on record: 10 µM.

Results on 8 compounds are retold here after PubChem BioAssay (NCI).

The panel holds about 83,000 compounds, 20% with a hit somewhere; the sample as a whole holds those more often.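 Growth was measured after 48 h exposure to one concentration of compound in 96-well plates. Values under 10 count as active.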 Unmarked numbers belong to inactive results. The source made the active and inactive calls.

For the compound `Oc1ccc(CN(Cc2ccc(C(F)(F)F)cc2)Cc2ccc(O)c3ncccc23)c2cccnc12`, the growth in [1] was 17.4%; in experiment [2] it was 18.3%; in experiment [3], 31.5%; in experiment [4], 1.74% (active); in experiment [5], 3.25% (active); in [6] it was 1.19% (active). Moreover, the growth was 11.4% in [7]; 19.6% in [8]; 24.1% in [9]; 8.17% (active) in [10]; 23.7% in experiment [11]; 48.4% in experiment [12]. Further, the growth in experiment [13] was 11.2%; in experiment [14], 25.6%; in experiment [15], 6.95% (active); in [16], 15.2%; in [17] it was -27.7% (active); in experiment [18] it was 3.46% (active).

As for `O=C(/C=C1\C(=O)N(Cc2ccccc2)c2ccccc21)c1ccc(OCCN2CCCCC2)cc1`, the growth in experiment [1] is 58.9%; in experiment [2] it was 84.6%; in [3] it was 92.6%; in experiment [4], 87.7%; in experiment [5], -44.5% (active); in experiment [6], 83%. The growth is -74.3% (active) in experiment [7]; -34% (active) in [8]; 47.5% in experiment [9]; 2.2% (active) in experiment [10]; 45.9% in [12]; 0.729% (active) in experiment [13]. Also, the growth is 73.9% in experiment [14]; 85.6% in [15]; 51.9% in experiment [16]; 76.8% in [17]; 37.9% in [18].

Consider `O=C(CN1CCN(c2cccc(Cl)c2)CC1)N1CCN(c2nnc(-c3ccc(Cl)cc3)c(-c3ccc(Cl)cc3)n2)CC1`, for which the growth was 87.7% in experiment [1]; 76.7% in [2]; 77.8% in [3]; 76.5% in experiment [4]; 91.2% in experiment [7]; 82.8% in experiment [8]. Also, the growth is 94.8% in [9]; 38.8% in experiment [10]; 105% in experiment [11]; 86.8% in [12]; 89.8% in [14]; 84.3% in [15]. The growth in [16] is 74.4%; in experiment [18], 106%.

In the case of `C/C=C/C/C=C/[C@H](C)C[C@H](O)[C@@H]1C[C@@H]2O[C@H]2/C=C/[C@@H]2OC(C)(C)O[C@H]2/C=C/C[C@H](C)CC(=O)O1`, the growth in experiment [1] was 36.3%; in [2], 30.5%; in experiment [3], 55.5%; in experiment [4] it was 17.4%; in experiment [6], 24.7%; in [7], 53.5%. The growth is 61.1% in experiment [8]; 36.1% in experiment [9]; 30.1% in experiment [10]; 87.6% in experiment [11]; 61.6% in experiment [12]; 81.1% in experiment [13]. Moreover, the growth was 46.9% in experiment [14]; 28.8% in experiment [15]; 71% in experiment [16]; 69.9% in [17]; 36.8% in [18].

As to `O=C(/C=C/c1cccc(O)c1)c1cccc(-n2cc(-c3ccc(Cl)cc3)[nH]c2=O)c1`, the growth in [1] was -19.5% (active); in [2], -48.7% (active); in experiment [3] it was -0.035% (active); in experiment [4] it was -4.62% (active); in experiment [5], -48.6% (active); in experiment [6], 28.3%. For the same compound, the growth in experiment [7] is -74.7% (active); in experiment [8], 42.1%; in experiment [9], -69.8% (active); in experiment [10] it was -18.4% (active); in experiment [11], -36% (active); in experiment [12], -17.3% (active). Also, the growth in experiment [13] is -61.1% (active); in experiment [14], -68.3% (active); in [15], 4.32% (active); in experiment [16], -89.7% (active); in [17], 22.1%; in experiment [18] it was -13% (active).

In the case of `O=C(Nn1cnc2ccccc21)N1CCCC1`, the growth in experiment [1] is 111%; in [2], 105%; in experiment [3] it was 86.7%; in experiment [5] it was 104%; in experiment [6], 109%; in experiment [7], 80.3%. For the same compound, the growth in experiment [8] is 117%; in [9], 102%; in experiment [10], 94%; in [11] it was 92.2%; in experiment [12] it was 94.2%; in [13] it was 109%. Moreover, the growth is 117% in experiment [14], 98.7% in [15], 91.8% in [16] and 101% in experiment [17].

With `CC(=N\N=C(N)N)/C(=N/N=C(N)N)c1ccccc1`, the growth in experiment [1] was 43.1%; in experiment [2], 91.4%; in [3], 76.4%; in experiment [19], 95.2%; in experiment [5] it was 94.4%; in [6], 86.2%. In addition, the growth is 101% in experiment [7]; 6.49% (active) in experiment [8]; 51.7% in [9]; 91.3% in experiment [10]; 99.2% in experiment [11]; 116% in experiment [12]. For the same compound, the growth in [13] is 104%; in experiment [15], 99.1%; in experiment [16], 74.6%; in experiment [17] it was 93.2%; in experiment [18], 88.6%.

Regarding `CCOC(=O)c1c(C)oc2ncnc(Nc3ccc(C(=O)NCCc4ccccc4)cc3)c12`, the growth in [1] was 81.8%; in [2], 63.2%; in experiment [3], 92.9%; in experiment [19], 61.6%; in experiment [5], 66.9%; in experiment [6], 56.6%. Moreover, the growth was 74.9% in experiment [7]; 82.1% in experiment [9]; 89% in experiment [10]; 89.5% in experiment [11]; 85.7% in experiment [12]; 71.8% in [13]. Also, the growth was 74.1% in [14]; 90.4% in experiment [15]; 58.9% in [16]; 79.7% in experiment [17]; 81.3% in experiment [18].
